Compound activity from PubChem.
In the library only some 4.6% were active in any assay of this set; here they are far more common.
NFkB transloc inh – blocks IL-1B driven NFkB nuclear translocation in HUVEC cells. HUVEC IL-1B NFkB p65 nuclear translocation imaging. inhibition, % at 2 µM. actives 0.43% (n = 94,000);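 active = inhibition above about 30% together with a positive call from visual inspection of the well image, limit read from the data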;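 also: nuclear over cytoplasmic p65 intensity ratio measured by imaging; 0% = IL-1B stimulated DMSO wells and 100% = unstimulated DMSO wells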
HUVEC tox IL1B – toxic to HUVEC cells under IL-1B stimulation. actives 0.41% (n = 94,000). cell count reduction, % at 2 µM. HUVEC cell count loss, Hoechst imaging, IL-1B stimulated. AID 845;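 active = cell count reduction more than 3 SD above the screen-wide mean, cut at about 70% in these data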;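 also: normalized per plate to untreated control cells as the no-loss baseline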
Cav3 T inh – inhibitors of human Cav3.2 T-type calcium channel | O95180 | B-score at 10 µM | Cav3.2-expressing cells, Fluo-4 calcium fluorescence FDSS; active compounds read low | actives 4% (n = 100,000);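 active = single-dose well whose peak fluorescence ratio is a statistical outlier from its plate by either plate-standardised score or position-corrected B-score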
NFkB transloc pot – enhances IL-1B driven NFkB nuclear translocation; HUVEC IL-1B NFkB p65 nuclear translocation imaging; activation, % at 2 µM; actives 0.3% (n = 94,000); AID 819;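 active = activation above 40%, about the mean plus 3 SD, also judged a hit on visual image review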;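 also: percent activation is computed from the nuclear over cytoplasmic p65 intensity ratio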
sEH activator – increases human soluble epoxide hydrolase activity; P34913; purified human sEH enzymatic activity, activator screen; activation, % at 2 µM; actives 0.04% (n = 91,000); AID 717; in the data active = activation above about 37%
Target sequence (P34913 whole entry, looked up): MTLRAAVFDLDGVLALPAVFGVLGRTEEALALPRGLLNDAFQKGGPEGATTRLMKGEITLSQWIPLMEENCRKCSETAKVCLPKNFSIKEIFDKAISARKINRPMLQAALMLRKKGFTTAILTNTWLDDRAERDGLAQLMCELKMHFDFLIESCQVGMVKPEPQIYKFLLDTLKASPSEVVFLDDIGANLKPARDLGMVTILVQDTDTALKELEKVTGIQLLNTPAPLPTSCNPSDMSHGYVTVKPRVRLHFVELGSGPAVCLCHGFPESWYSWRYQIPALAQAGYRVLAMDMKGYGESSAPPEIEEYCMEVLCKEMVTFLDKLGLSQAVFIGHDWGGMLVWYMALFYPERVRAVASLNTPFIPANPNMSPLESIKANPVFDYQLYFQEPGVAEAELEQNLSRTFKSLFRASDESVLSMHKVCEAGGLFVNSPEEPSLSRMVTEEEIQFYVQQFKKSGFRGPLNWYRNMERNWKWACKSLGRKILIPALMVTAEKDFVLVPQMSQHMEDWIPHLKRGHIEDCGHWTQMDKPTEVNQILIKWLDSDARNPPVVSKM
sEH inh – inhibitors of human soluble epoxide hydrolase | recombinant human sEH enzymatic activity assay | inhibition, % at 2 µM | actives 0.34% (n = 91,000) | AID 707; in the data active = inhibition above about 80%
The depositor's hits bear a star.

Results for CC(c1ccccc1)C1C(C#N)=C(N)OC2=C1C(=O)CCC2 (centres undefined) ?
NFkB transloc inh: -116; HUVEC tox IL1B: -6; NFkB transloc pot: 116*; sEH activator: 1; sEH inh: -1

How did O=C(Nc1ccc(C(F)(F)F)cc1Cl)c1ccc(Cn2cc(Br)cn2)o1 do in these assays?
NFkB transloc inh: -3; HUVEC tox IL1B: -26; Cav3 T inh: -3.2; NFkB transloc pot: 3; sEH activator: -50; sEH inh: 52

What do the screens show for `C=CCn1c(SCC(=O)N2CCOCC2)nc2scc(-c3ccco3)c2c1=O`?
Cav3 T inh: 3.5*

What do the screens show for `CN1CCN(CC(=O)Nc2c(C(=O)C3CC3)oc3ccccc23)CC1`?
NFkB transloc inh: -13; HUVEC tox IL1B: -12; Cav3 T inh: 1.1; NFkB transloc pot: 13

What do the screens show for `O=C(O)CCCC(=O)N(Cc1ccccc1)Cc1ccccc1`?
Cav3 T inh: 0.38

What do the screens show for `C(/C=C/C=C/Nc1ccccc1)=Nc1ccccc1`?
NFkB transloc inh: -14; HUVEC tox IL1B: -11; Cav3 T inh: -5*; NFkB transloc pot: 14; sEH activator: 2; sEH inh: -4

What do the screens show for `O=C(Nc1nc(-c2ccccc2)c(-c2ccccc2)o1)c1ccc(F)cc1`?
NFkB transloc inh: 9; HUVEC tox IL1B: -27; Cav3 T inh: -5.8*; NFkB transloc pot: -9; sEH activator: -78; sEH inh: 78

What do the screens show for `O=C(c1ccc(Cl)cc1)C1C2C(=O)N(c3ccccc3)C(=O)C2C2CCCN21` (centres undefined)?
NFkB transloc inh: -22; HUVEC tox IL1B: 4; Cav3 T inh: -6.9*; NFkB transloc pot: 22; sEH activator: 10; sEH inh: -9

Results for N=c1c2c(-c3ccccc3)c(-c3ccccc3)n(Cc3ccco3)c2ncn1Cc1ccccc1 ?
NFkB transloc inh: -1; HUVEC tox IL1B: 16; Cav3 T inh: -12*; NFkB transloc pot: 1; sEH activator: -9; sEH inh: 11

How did Cc1ccc(S(=O)(=O)Cn2nnnc2C(CC(C)C)N2CCN(c3ccc(F)cc3)CC2)cc1 (centres undefined) do in these assays?
NFkB transloc inh: -3; HUVEC tox IL1B: -15; Cav3 T inh: -1.3; NFkB transloc pot: 3; sEH activator: -1; sEH inh: 1

Results for O=C(c1cc(-c2ccc(O)cc2)on1)N1CCc2ccccc2C1 ?
NFkB transloc inh: -20; HUVEC tox IL1B: -41; Cav3 T inh: -6.2*; NFkB transloc pot: 20; sEH activator: 7; sEH inh: -5

What do the screens show for `Cc1ccsc1/C=N/NC(=O)CSCc1ccc(Cl)cc1`?
NFkB transloc inh: -11; HUVEC tox IL1B: -2; Cav3 T inh: -5.2*; NFkB transloc pot: 11; sEH activator: -19; sEH inh: 20

How did CN1c2ccccc2C(C)(C)[C@]12C=Cc1cc(O)ccc1O2 do in these assays?
NFkB transloc inh: 2; HUVEC tox IL1B: 4; Cav3 T inh: -0.085; NFkB transloc pot: -2; sEH activator: 2; sEH inh: -2

What do the screens show for `Cc1ccnc(SCC(=O)N2CCN(c3ccccc3)CC2)n1`?
NFkB transloc inh: 5; HUVEC tox IL1B: -10; Cav3 T inh: 0.94; NFkB transloc pot: -5; sEH activator: -7; sEH inh: 8

Results for Cc1ccc(NC(=O)c2cc(S(=O)(=O)N3CCOCC3)ccc2F)c(C)c1 ?
Cav3 T inh: 0.16

Results for O=C(CO)N/N=C/c1ccc(Cl)cc1 ?
NFkB transloc inh: -2; HUVEC tox IL1B: -10; Cav3 T inh: 0.1; NFkB transloc pot: 2; sEH activator: 8; sEH inh: -8

What do the screens show for `CCCCOC(=O)C1=C(C)Nc2nnnn2C1c1ccccc1Cl` (centres undefined)?
NFkB transloc inh: -4; HUVEC tox IL1B: -5; Cav3 T inh: -0.2; NFkB transloc pot: 4; sEH activator: -8; sEH inh: 6

What do the screens show for `CCCCN(CCCC)S(=O)(=O)c1ccc2oc(C(=O)N3CCOCC3)c(C)c2c1`?
NFkB transloc inh: -4; HUVEC tox IL1B: 1; Cav3 T inh: -4.7*; NFkB transloc pot: 4; sEH activator: -2; sEH inh: 3

How did O=C(Nc1ccc(NC(=O)C2CC2)cn1)c1ccccc1Cl do in these assays?
NFkB transloc inh: 10; HUVEC tox IL1B: 88*; Cav3 T inh: 0.17; NFkB transloc pot: -10; sEH activator: 7; sEH inh: -6

How did Cc1cccc(C)c1NC(=O)c1ccc(-c2ccc(Cl)cc2Cl)o1 do in these assays?
NFkB transloc inh: -7; HUVEC tox IL1B: 7; Cav3 T inh: -4.8*; NFkB transloc pot: 7; sEH activator: 0; sEH inh: -5

What do the screens show for `COc1ccc(C(=O)NCc2ccccc2)cc1S(=O)(=O)N1CCCc2ccccc21`?
NFkB transloc inh: 17; HUVEC tox IL1B: 1; Cav3 T inh: -5.3*; NFkB transloc pot: -17; sEH activator: 0; sEH inh: 2

Results for O=C(CSc1nnc(COc2ccc3c(c2)CCCC3)o1)Nc1ccc(F)cc1 ?
NFkB transloc inh: 3; HUVEC tox IL1B: -5; Cav3 T inh: 1.8; NFkB transloc pot: -3; sEH activator: -8; sEH inh: 9

What do the screens show for `COc1ccc(C(c2nnnn2Cc2ccccc2)N2CCN(c3ccccc3)CC2)cc1` (centres undefined)?
Cav3 T inh: -4.5*

How did Cn1c2ccccc2c2c(C(=O)O)cn(C3CCCC3)c(=O)c21 do in these assays?
NFkB transloc inh: 7; HUVEC tox IL1B: -8; NFkB transloc pot: -7; sEH activator: -8; sEH inh: 9

How did CCOC(=O)CC1C(=O)NCCN1C(=O)c1c(F)cccc1F (centres undefined) do in these assays?
NFkB transloc inh: 2; HUVEC tox IL1B: -9; Cav3 T inh: -0.55; NFkB transloc pot: -2; sEH activator: 6; sEH inh: -7

Results for CC(c1ccccc1)N1CCn2c(nc3cc(NC(=O)NC4CCCCC4)ccc32)C1 (centres undefined) ?
NFkB transloc inh: -8; HUVEC tox IL1B: -15; Cav3 T inh: -1.2; NFkB transloc pot: 8; sEH activator: -97; sEH inh: 97*

How did C=CCNC(=S)NNC(=O)c1cccn(Cc2ccc(Cl)cc2)c1=O do in these assays?
NFkB transloc inh: -4; HUVEC tox IL1B: 84*; Cav3 T inh: 0.27; NFkB transloc pot: 4; sEH activator: -1; sEH inh: -2

How did O=C(Nc1ccccc1-c1ccccc1)c1ccc(Br)o1 do in these assays?
NFkB transloc inh: -5; HUVEC tox IL1B: -11; Cav3 T inh: -3.9*; NFkB transloc pot: 5; sEH activator: 0; sEH inh: -2

How did CN(CCOc1ccc(Cl)cc1)c1ccc(S(=O)(=O)N2CCCCC2)cn1 do in these assays?
NFkB transloc inh: -7; HUVEC tox IL1B: -62; Cav3 T inh: -6.4*; NFkB transloc pot: 7; sEH activator: 14; sEH inh: -15

Results for Cc1ccc(C(OC(=O)c2ccco2)C(=O)NC2CCCCC2)cc1 (centres undefined) ?
NFkB transloc inh: -4; HUVEC tox IL1B: -2; Cav3 T inh: -0.023; NFkB transloc pot: 4; sEH activator: 2; sEH inh: -1
